What all share (assay): NCI-60 one-dose screen, 48 h (100 = growth as untreated, 0 = no growth, -100 = all killed)
Experiment [1] relates to SR leukemia. Particulars: 10 µM unless noted.
The test system of experiment [2] is RPMI-8226 leukemia. Particulars: 10 µM unless noted.
Experiment [3] deals with OVCAR-8 ovarian. Particulars: 10 µM unless noted.
Experiment [4] has as its system OVCAR-5 ovarian. Particulars: 10 µM unless noted.
In experiment [5] the test system is OVCAR-4 ovarian. Particulars: 10 µM.
Experiment [6] deals with SK-OV-3 ovarian. Particulars: 10 µM unless noted.
The subject of experiment [7] is IGROV1 ovarian. Particulars: 10 µM unless noted.
The test system of experiment [8] is OVCAR-3 ovarian. Particulars: 10 µM unless noted.
Experiment [9] relates to NCI/ADR-RES ovarian. Particulars: 10 µM unless noted.
In experiment [10] the test system is T-47D breast. Particulars: 10 µM unless noted.
Experiment [11] deals with MDA-MB-435 melanoma. Particulars: 10 µM unless noted.
For experiment [12], the system named is SW-620 colon. Particulars: 10 µM unless noted.
The test system of experiment [13] is MCF7 breast. Particulars: 10 µM unless noted.
The test system of experiment [14] is HCT-116 colon. Particulars: 10 µM unless noted.
For experiment [15], the system named is HCC-2998 colon. Particulars: 10 µM unless noted.
For experiment [16], the system named is KM12 colon. Particulars: 10 µM unless noted.
Experiment [17] deals with HS 578T breast. Particulars: 10 µM unless noted.
Experiment [18] has as its system BT-549 breast. Particulars: 10 µM unless noted.

Compounds without any hit were thinned out: in the full panel of roughly 83,000, 20% have a hit.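 Percent growth is the endpoint: 0 to 100 indicates growth inhibition (40 means 60% inhibition), 0 means no net growth, and negative values indicate cell death.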 A number with no mark means an inactive call. Activity calls are given as the source filed them. The calls were made as follows: active = growth percent below 10; inactive = the rest.

Turning to `Nc1nc(Nc2ccccc2)c2ncn(Cc3cc4c(cc3Br)OCO4)c2n1`, the growth in [1] was 10.5%; in experiment [2] it was 9.96% (active); in [3], 6.21% (active); in experiment [4], 32.1%; in [5], 40.6%; in experiment [6], 11.5%. Also, the growth is 37.5% in experiment [7]; 2.58% (active) in experiment [8]; 8.6% (active) in [9]; 72.3% in [10]; -16.9% (active) in experiment [11]; 20.5% in [12]. In addition, the growth in [13] was 12.4%; in experiment [14] it was 7.79% (active); in [15] it was 23%; in experiment [16] it was 11.6%.

For `CCOC(=O)Nc1ccc2c(c1)/C(=N\NC(=S)NC)c1ccccc1-2`, the growth in experiment [1] is 63.9%; in [2] it was 58.7%; in experiment [3], 83%; in experiment [4] it was 97.8%; in [5], 92.3%; in [6], 112%. The growth in experiment [7] is 100%; in experiment [17], 90.4%; in experiment [9] it was 76.7%; in [10], 66.7%; in experiment [18], 94%; in experiment [12] it was 93.6%. The growth in experiment [13] is 74.6%; in experiment [14], 87.6%; in [15], 88.2%; in [16], 71%.

On to `CCOc1ccc(/C=C(\C#N)c2cc3ccccc3[nH]2)cc1`, for which the growth in experiment [1] was 18.2%; in [2], 79.7%; in [3], 65.4%; in experiment [4] it was 76.5%; in experiment [5], 82.5%; in [6] it was 67.8%. In addition, the growth in [8] was 41.9%; in [9] it was 26.1%; in experiment [10], 39.7%; in experiment [11], -28.8% (active); in experiment [12] it was 24.6%; in experiment [13], 24.7%. Also, the growth in experiment [14] is 37.1%; in experiment [15], 72.5%; in [16] it was 22.5%.

Turning to `Nc1cccc2c1C(=O)c1cccc(NC(=O)c3ccccc3)c1C2=O`, the growth in [1] is 15.1%; in [2] it was 15.2%; in experiment [3], 34.4%; in experiment [4] it was 57.6%; in experiment [5] it was 53%; in experiment [6], 20.4%. Besides, the growth in [8] is -41.1% (active); in experiment [9], -31.1% (active); in experiment [10], 45.6%; in experiment [18], 24.9%; in experiment [11], -56.4% (active); in [13], 13.7%. The growth in [14] was 19.9%; in experiment [15], -10.5% (active); in experiment [16], 32.5%.

Turning to `O=c1cc(-c2ccccc2)oc2c(O)c(O)ccc12`, the growth was 36.6% in [1]; 45.6% in experiment [2]; 52.8% in experiment [3]; 62.9% in experiment [4]; 61.6% in [5]; 76.7% in [6]. For the same compound, the growth in [17] was 91.4%; in experiment [9], 24.5%; in experiment [10], 68.2%; in experiment [18] it was 67.4%; in [11], 68.8%; in experiment [13], 60.9%. For the same compound, the growth in experiment [14] is 39%; in experiment [15] it was 74.8%; in [16], 65.3%.

Consider `CCCC(NC(=O)OCc1ccccc1)C(=O)O` (stereo not drawn), for which the growth in [1] is 121%; in experiment [2], 68.7%; in [3], 93.5%; in experiment [4], 94.8%; in experiment [5], 106%; in experiment [6] it was 119%. For the same compound, the growth in experiment [8] was 106%; in experiment [17] it was 71.9%; in experiment [9], 60.4%; in experiment [10], 99.6%; in [11], 109%; in [12] it was 97.9%. In addition, the growth is 96% in [13], 98.1% in experiment [14] and 109% in [16].

Take `Nc1cc(NN=C(c2ccc(O)cc2)c2ccc(O)cc2)c([N+](=O)[O-])cc1[N+](=O)[O-]`: the growth in experiment [1] is 39.2%; in experiment [2], 74.3%; in experiment [3], -75.8% (active); in [4] it was -50.9% (active); in experiment [5], 76.1%; in experiment [6], -44.4% (active). The growth in [8] was 82%; in experiment [9], 7.33% (active); in [10] it was -55.9% (active); in experiment [18], 102%; in experiment [11], 96.5%; in experiment [12], 101%. In addition, the growth in [13] was -60.5% (active); in experiment [14], -61.8% (active); in experiment [15] it was -97.6% (active); in [16], 71.5%.

In the case of `CCN(CC)CCS(=O)(=O)CCNc1ccnc2cc(Cl)ccc12`, the growth is 6.28% (active) in experiment [1]; -4.96% (active) in [2]; 14.5% in [3]; 18.6% in experiment [4]; 24.7% in [5]; 22.5% in experiment [6]. The growth in experiment [8] is -14.9% (active); in [9] it was -14.2% (active); in [10] it was 43.4%; in experiment [18], -0.495% (active); in experiment [11], 3.99% (active); in experiment [13], 26.9%. For the same compound, the values for the growth in [15] and in experiment [16] were -13.5% (active) and -24.5% (active), respectively.

For `COc1ccc(C(=O)/C=C/c2ccccn2)c(O)c1`, the growth in experiment [1] is -1.93% (active); in experiment [2], 6.35% (active); in experiment [3] it was 92.6%; in experiment [4], 96.3%; in experiment [5], 92.1%; in experiment [6], 98.6%. Besides, the growth was 87.5% in [17]; 94% in experiment [9]; 61.6% in [10]; 76.5% in experiment [18]; 77.3% in experiment [11]; 43.4% in experiment [12]. The growth in experiment [13] is 15.9%; in experiment [14], 76.5%; in experiment [15], 93.6%; in [16], 51.1%.

Take `Nc1ccc(NC(=O)c2ccccc2)c2c1C(=O)c1ccccc1C2=O`: the growth was 96.8% in experiment [1]; 102% in experiment [2]; 96.9% in experiment [3]; 117% in experiment [4]; 103% in [5]; 112% in experiment [6]. Moreover, the growth is 96.5% in experiment [8]; 99.6% in experiment [9]; 107% in experiment [10]; 101% in experiment [18]; 98.2% in experiment [11]; 98.3% in experiment [12]. Besides, the growth was 81.6% in experiment [13], 101% in experiment [14] and 96% in experiment [16].

The values above are taken from PubChem BioAssay (NCI).
